Source: PubChem BioAssay (NCATS)
Records with an inconclusive call do not appear. The source made the active and inactive calls. Calls follow the shape of the full dose curve.

molecular target: Atrial natriuretic peptide receptor 1 (Homo sapiens) (UniProt P16066); test: Natriuretic polypeptide receptor (hNpr1) antagonism - Pilot CMLD screen (AID 1347052); conditions: HEK293 hNpr1 GloSensor cGMP luminescence, ANP-stimulated; series mostly up to 9.22 µM
Description: In order to identify small molecular compounds that inhibit the hNpr1 receptor we developed a high-throughput assay to measure inhibition of the guanylate cyclase activity of the receptor. cGMP production was measured using a circular permutated Firefly luciferase (FLuc) enzyme functionally linked to the cGMP binding domain of human phosphodiesterase 5 (GloSensor technology pGS-40F, (Fan, F. et al. 2008). The cGMP-sensor was expressed in human embryonic kidney 293 (HEK-293) cells and FLuc activity was measured after stimulation with hNrp agonist peptide. hNrp agonists activates the receptor's associated guanylyl cyclase (GC) domain producing cGMP which then binds to the GloSensor resulting in FLuc activation, the enzymatic activity of which can be measured as bioluminescence with addition of luciferin substrate.
This assay was initially piloted by testing with a small library of specialty compounds.
PROTOCOL TABLES (as described by Inglese J, Shamu CE and Guy RK. 2007)
SEQUENCE No. (e.g., 1, 2, 3, etc.); […] (e.g., Cells, Incubation, Reagent, etc.); VALUE and DESCRIPTION.
1. Cells. Seed 1500 HEK293 cGMP-sensor cells expressing hNpr1 per well in 4uL into Greiner 1536-well white/solid bottom high base, tissue culture-treated plates.
2. Incubation. Incubate plated cells at 37C in 5% CO2, 95% RH overnight.
3. Reagent. Add 1uL per well GloSensor reagent from Promega (2% final concentration) or CO2 independent media vehicle control to respective columns of Greiner 1536-well plates.
4. Incubation. Incubate plated cells at room temperature for 2 h, protect from light.
5. Compounds. Library compounds and A-71915 control added at 23 nL per well, transferred by Pin Tool.
6. Incubation. Incubate plated cells for 30 min. at room temperature, protect from light.
7. Detector. GloSensor baseline pre-read luminescence measured using CCD-based camera (Viewlux).
8. Compound. Add 1uL of hNppA peptide to 0.1 nM final concentration to stimulate hNpr1 or CO2 independent media as vehicle control.
9. Incubation. Incubate treated cells at room temperature for 20 min., protect from light.
10. Detector. GloSensor post-hNppA luminescence measured using CCD-based camera (Viewlux).
NOTES (numbers refer to Sequence numbers above)
1. HEK293 cells expressing hNpr1 and GIP/pGS-40F grown to 85-95% confluence (48-72 h) in T175 culture flasks (CO2 independent media supplemented with 10% FBS, 1% Pen/Strep antibiotics and 1 ug/mL puromycin). Trypsinize and harvest cells from T175 culture flasks and filter through 40 um cell strainer. Cells counted with Invitrogen Countess (30,000,000 - 50,000,000 cells/flask). Cells diluted to a final concentration of 375 cells/uL in CO2 independent media and a Millipore multidrop used to dispense 1500 cells per well (4uL/well) into 13 1536-well Greiner White/Solid bottom, high base tissue-culture treated (TC) plates and one Aurora 1536-well Black/Clear bottom, low base, TC plate (for visual inspection of cell health throughout the duration of the assay).
2. Cells incubated overnight at ambient temperature, 24 h. at 37C in 95% RH incubator protected from light, covered with metal lid with gas-exchange holes.
3. Prepare GloSensor Reagent (Promega): Reconstitute GloSensor luciferase substrate by adding 8.2mL Hepes buffer to 250mg substrate, mix well, protect from light and stored at -80C. Prepare a fresh 12% GloSensor solution in CO2 independent supplemented plating media (see above). Mix well and store at ambient temperature, protected from light. 1uL 12% GloSensor Luciferase Reagent added (2% final concentration) to respective columns of 13 x 1536-well Greiner plate with BioRaptr, 1uL CO2 independent plating media added to respective columns as vehicle control with BioRaptr.
4. Cells incubated for 2 h. at ambient temperature, protected from light with metal lid with gas-exchange holes.
5. A-71915 stock solution prepared (10 mM in DMSO). […]
Potency is read from the fitted curve at half-maximal effect.

Atrial natriuretic peptide receptor 1 (Homo sapiens), sequence (P16066 whole entry, looked up, the tested form may be a part): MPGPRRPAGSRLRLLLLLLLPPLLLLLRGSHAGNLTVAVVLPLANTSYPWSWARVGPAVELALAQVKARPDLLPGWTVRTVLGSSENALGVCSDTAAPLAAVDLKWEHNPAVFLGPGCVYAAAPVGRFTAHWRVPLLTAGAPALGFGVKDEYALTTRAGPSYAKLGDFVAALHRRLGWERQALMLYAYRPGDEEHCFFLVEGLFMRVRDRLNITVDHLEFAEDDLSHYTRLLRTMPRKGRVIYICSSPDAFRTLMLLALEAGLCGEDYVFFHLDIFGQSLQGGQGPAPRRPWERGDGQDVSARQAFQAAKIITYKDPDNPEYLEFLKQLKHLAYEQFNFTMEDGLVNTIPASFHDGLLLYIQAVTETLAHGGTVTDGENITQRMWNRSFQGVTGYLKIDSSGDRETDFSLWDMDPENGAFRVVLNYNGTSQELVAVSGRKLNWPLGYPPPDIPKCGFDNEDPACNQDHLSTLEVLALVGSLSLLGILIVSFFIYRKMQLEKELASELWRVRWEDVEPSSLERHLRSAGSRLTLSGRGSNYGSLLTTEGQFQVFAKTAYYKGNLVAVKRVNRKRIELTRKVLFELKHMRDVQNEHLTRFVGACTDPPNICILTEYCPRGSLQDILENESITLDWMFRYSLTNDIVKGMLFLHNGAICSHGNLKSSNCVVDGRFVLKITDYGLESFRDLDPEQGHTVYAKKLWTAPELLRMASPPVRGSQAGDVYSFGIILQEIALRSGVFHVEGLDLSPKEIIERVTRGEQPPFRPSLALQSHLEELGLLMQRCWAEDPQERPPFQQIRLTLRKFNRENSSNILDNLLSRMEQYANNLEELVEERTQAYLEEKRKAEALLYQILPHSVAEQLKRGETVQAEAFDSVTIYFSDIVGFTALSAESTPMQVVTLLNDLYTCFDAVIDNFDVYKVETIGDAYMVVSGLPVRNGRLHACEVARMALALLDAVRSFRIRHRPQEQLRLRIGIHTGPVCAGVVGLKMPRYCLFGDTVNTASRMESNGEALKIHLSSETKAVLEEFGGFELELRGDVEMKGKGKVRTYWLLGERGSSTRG

Potency, active:
C[C@@H]1CC[C@H]2C(=O)N(Cc3ccccc3)C[C@H](O)CN2[C@@H]1c1ccc(Br)cc1 2.99 µM

Potency, inactive:
C=COC[C@@H]1CN2[C@H](c3ccc(Br)cc3)[C@H](C)CC[C@H]2C(=O)O1, COc1ccc(-c2nc3c(c4c2C[C@H](c2ccccc2)OC4)CN(S(=O)(=O)c2ccc(NC(C)=O)cc2)CC3)c(C)c1, COc1ccc2c(c1)O[C@@H](c1ccc3c(c1)OCO3)[C@H](OC(=O)Nc1ccc(OC(F)F)cc1)C2=O, O=C(NN=C1C[C@@H](O)[C@H](O)[C@H]2[C@@H]3C(=O)N(C[C@@H]4CCCO4)C(=O)[C@@H]3CC[C@@H]12)OCc1ccccc1, C=CCOC(=O)C(C(C)=O)[C@@H](NC(=O)OC)c1ccco1 (stereo not given in full), CCOC(=O)CN1C(=O)[C@]2(OC[C@@H]3Cc4ccccc4[C@H]3C=C2C)c2ccccc21, COc1ccc(COC(=O)NN=C2C[C@@H](O)[C@@H](O)[C@@H]3[C@H]4C(=O)N(Cc5ccc6c(c5)OCO6)C(=O)[C@@H]4CC[C@H]23)cc1, CC(=O)OC[C@H]1O[C@@H](ON=C2C[C@@H](O)[C@@H](O)[C@@H]3[C@H]4C(=O)N(Cc5ccccc5)C(=O)[C@@H]4CC[C@@H]23)[C@H](OC(C)=O)[C@@H](OC(C)=O)[C@H]1OC(C)=O, C#CCCCON=C1C[C@@H](O)[C@H](O)[C@H]2[C@@H]3C(=O)N(C4CCCCC4)C(=O)[C@@H]3CC[C@@H]12, COC(=O)C1=C(C)[C@@H](O)[C@@H](C)[C@](C)(c2cc(OC)c(C)c(OC)c2COc2ccccc2)O1, CCN1C(=O)N[C@@H](CCc2ccccc2)[C@H](C(C)=O)[C@H]1C, COC(=O)C1=C(C)N(CCc2cc(OC)c(OC)c(OC)c2)C(=O)NC1c1ccc(Br)cc1 (stereo not given), CC(C)CON=C1C[C@@H](O)[C@@H](O)[C@@H]2[C@H]3C(=O)N(c4ccc(F)cc4F)C(=O)[C@@H]3CC[C@H]12, CC=CC1=CC2=CC(=O)C(C)(OC(=O)c3c(C)cc(O)cc3O)C(=O)C2=CO1 (stereo not given), CC(=O)OC[C@H]1O[C@H](C#Cc2ccc(F)cc2F)C=C[C@H]1OC(C)=O, CCN1C(=NCc2ccccc2)NC(c2cccc(C(F)(F)F)c2)C(C(=O)OC)=C1C (stereo not given), C=C(C(C)=O)C(O)c1ccc(Cl)cc1 (stereo not given), COC(=O)C1=C(C(=O)OC)[C@@H]2N(C)c3ccccc3[C@@]23C[C@@H](C(=O)OC)N(C(=O)c2cccs2)C3=N1, CCN1C(=O)[C@@H]2[C@H]3[C@H](O)[C@H](O)CC(=NO[C@H](C)CN4CCCc5nc(C)c(C)cc54)[C@@H]3CC[C@H]2C1=O, CCCCCCCC=CC1=CC2(C)CC1(C)C(CCCCCCC)CC2=O (stereo not given), CCN1C(=O)N[C@@H](c2ccccc2)[C@H](C(=O)OC)[C@H]1C, COC1=CC2C(=O)C([C@@H]3c4ccccc4C[C@]23C)C1(O)c1cccc(OC)c1 (stereo not given in full), CCCCCCCC1=Cc2ccc(F)cc2C(C(C(=O)OC)C(=O)OC)N1C(=O)OC (stereo not given), CC(C)CON=C1C[C@@H](O)[C@@H](O)[C@@H]2[C@H]3C(=O)N([C@@H](C)c4ccccc4)C(=O)[C@@H]3CC[C@H]12, COc1ccc([C@]23Cc4cc(C#N)ccc4[C@H](O2)c2c(cc(C)n(Cc4ccccc4)c2=O)O3)cc1, COc1ccc(C=CN(CCc2ccc(OC)c(OC)c2)C(=O)c2ccccn2)cc1, COC(=O)CCC(=O)OC1(C)C(=O)C=C2C=C(C3CC3)N(Cc3ccc4c(c3)OCO4)C=C2C1=O (stereo not given), COC(=O)C1(C(=O)OC)Cc2conc2[C@@H]1c1ccccc1, COC(=O)N[C@H](CC(C)=O)c1cccc(F)c1, COC(=O)NC(c1ccccc1)C1(C(=O)OC)C(=O)Cc2ccccc21 (stereo not given), CCOC(=O)CCN1C(=O)[C@@H]2[C@H]3[C@H](O)[C@H](O)CC(=NNC(=O)OCc4ccc(OC)cc4)[C@H]3CC[C@H]2C1=O, O=C1N(Cc2ccc(Br)cc2)c2cccc(Br)c2[C@@]12O[C@H](COc1ccccc1)CC1=CCCC12 (stereo not given in full), C=C(C)CO[C@H]1C=C[C@@H](c2ccccc2)O[C@H]1CO, COC(=O)CC=C[C@H](C)[C@@H](OCc1ccccc1Br)C(C)C, CCCCCCCC1=CC2=C(Cl)C(=O)C(C)(OC(C)=O)C(=O)C2=CO1 (stereo not given), COC(=O)CCCC1=CC2=CC(=O)C(C)(O)C(=O)C2=CO1 (stereo not given), COc1cc2c(c(OC)c1OC)CC(c1ccccc1)=C(c1ccccc1)CC2NC(=O)C(F)(F)F (stereo not given), COC(=O)N[C@H](C(C(=O)OC)=C(C)NCc1ccccc1)c1ccc(Cl)cc1, COc1ccc2c(c1)O[C@H](c1ccc3c(c1)OCO3)[C@@H](OC(=O)N[C@H]1CCCc3ccccc31)C2=O
